# Reference: the supplement of paper PMC6555819
# What was measured:
# Experiment in all cases: PBM binding z-score (relative to random genomic background probes); higher = stronger binding; sequences stand for … in GC…GCGATTGACAGCGTAGAATGAAGG
# [1] = tested on: RARb homodimer (NR concentration 270 nM)
# Procedure, shortened: (§1)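 Custom Agilent 4×180K protein-binding microarrays carried double-stranded probes. Their 34-nt variable regions held direct-repeat seeds, single-nucleotide variants, half-site ablations and random human genomic background sequences. Arrays were incubated 1 h with ligand-free nuclear receptor dimers in PBS pH 7.4, 2% milk, 0.02% Triton X-100, 1 mM DTT, 0.2 mg/mL BSA and 0.4 mg/ml salmon testes DNA. Antibodies against each partner (one per run) detected binding, and scanned fluorescence was regression-normalized. Binding z-scores use random background probes as reference.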
# [2] = tested on: RARg:RXRa (NR concentration 270 nM, RXRa partner concentration 90 nM)
# Procedure, shortened: as §1
# [3] = tested on: RARg homodimer (NR concentration 270 nM)
# Procedure, shortened: as §1
# [4] = tested on: RXRa DBDmut IVT, anti-RXR (DBD mutation: RXRa K156A/R161A, NR concentration 90 nM)
# Procedure, shortened: as §1
# [5] = tested on: RXRa homodimer (NR concentration 180 nM)
# Procedure, shortened: as §1
# [6] = tested on: THRa:RXRa (NR concentration 90 nM, RXRa partner concentration 90 nM)
# Procedure, shortened: as §1
# [7] = tested on: THRa homodimer (NR concentration 90 nM)
# Procedure, shortened: as §1
# [8] = tested on: VDR:RXRa (NR concentration 270 nM, RXRa partner concentration 90 nM)
# Procedure, shortened: as §1
# [9] = tested on: VDR homodimer (NR concentration 270 nM)
# Procedure, shortened: as §1
Sequence,PBM binding z-score [1],PBM binding z-score [2],PBM binding z-score [3],PBM binding z-score [4],PBM binding z-score [5],PBM binding z-score [6],PBM binding z-score [7],PBM binding z-score [8],PBM binding z-score [9]
CCTTACGTGTCACTGACAGGTTATAGCATTTGGA,1.37,1.71,1.21,0.934,0.941,0.816,0.847,0.871,0.842
CCTTATGGGTCACTGACAGGTTATAGCATTTGGA,3.37,5.28,3.89,1.05,4.43,2.59,0.464,2.89,0.502
CCTCGGTGGACAGAAGGTCAGAGCTGTCCGCTTT,2.87,2.3,1.99,-0.526,1.84,1.89,-0.379,0.609,-0.538
CGAACGAGGGCATGATTTGATAGCAAATGCCGAT,0.522,0.771,1.19,1.99,0.631,0.985,-0.278,0.55,0.561
ACTCGGAGGACAAAGGTTAGAGCTACGCCAGTGA,1.89,2.94,1.93,0.75,1.7,1.76,-0.114,0.555,0.17
AATACAGTGTCACTAGGCCAGAGTAGGTACGAAT,0.565,0.553,0.864,0.0246,0.185,0.145,-0.314,-0.0369,0.0225
CAAACTAGGTCAAGAGTTCAAAGTCCGCTTCCCG,4.97,7.16,6.48,3.87,5.58,3.33,1.28,6.21,7.25
CCTATGAGTTGACCATAAGGGCAACCGAAGCTCG,1.98,2.18,1.09,0.755,0.985,2.49,1.04,0.81,0.847
ACTATTAGTTAACTTAGGGCAACCGATACGACGC,0.839,0.89,1,0.837,0.532,1.88,0.447,0.299,0.283
TCTATTAGTTGAAGGGCAAACGACGAGTCCGTTT,1.26,0.673,0.64,1.79,1,0.493,0.286,1.45,1.91
ACAAGTTGGTCAGCTGAGGTCACACACAATTCGG,4.58,4.2,3.99,2.18,4.19,5.13,5.16,4.66,3.37
TCTATTAGTTGATTAGGGCAACCGGAACAGCGGA,0.786,0.516,0.529,1.16,0.673,0.816,0.261,0.629,0.547
AGTCAAAGTTCATCTAGGAAACGTAAGATATGCT,3.89,5.45,6.42,4.79,4.58,1.98,-0.21,4.66,4.34
